{"source": "ChEMBL document CHEMBL3988442", "about": "“University of Dundee, Small-Polar-MMV Screening Library” (2021)", "note": "The whole screen tested about 48,000 compounds, of which about 13,000 (27%) showed an effect of 50% or more. The list shows a part of the results.", "data": [{"test_system": "Wolbachia pipientis", "experiment": "Anti-Wolbachia Cell-Based Screen", "format": "functional", "design": "scale not given: in the data most compounds retested in dose-response had high values", "details": "5 µM", "units": {"Percent Effect": "%"}, "values": [{"smiles": "CC(C)CN(Cc1nnc(-c2ccco2)o1)CC(C)C", "Percent Effect": -6.92}, {"smiles": "O=c1ccncn1Cc1csc(C2CC2)n1", "Percent Effect": -22.65}, {"smiles": "Cc1ccnn1CC(=O)N1CCCN(C2Cc3ccccc3C2)CC1", "Percent Effect": -5.068}, {"smiles": "COCC(=O)NCc1cnc(C)nc1-c1cn(C)c2ccc(OC)cc12", "Percent Effect": 67.07}, {"smiles": "Cc1ocnc1CNC(=O)Nc1ccc(N2CCOC(C)C2)cc1", "note": "(centres undefined)", "Percent Effect": 105.8}, {"smiles": "O=C(O)C(F)(F)F.O=C1CC(c2ccncc2)C2(CCN(C(=O)NC3CC3)CC2)N1", "note": "(centres undefined)", "Percent Effect": -11.64}, {"smiles": "O=C(NC[C@H]1OC[C@@H](NC2CCC(F)(F)CC2)[C@@H]1O)Nc1ccccc1", "Percent Effect": -10.14}, {"smiles": "COc1ccc(C)cc1-n1cnnc1C1CCOCC1", "Percent Effect": 1.298}, {"smiles": "O=C(O)C1c2nc[nH]c2CCN1Cc1ccccc1-c1ccccc1", "note": "(centres undefined)", "Percent Effect": -6.694}, {"smiles": "COc1cccc(NC(=O)NCC(O)c2ccc(F)cc2F)c1", "note": "(centres undefined)", "Percent Effect": 109.6}, {"smiles": "O[C@H]1[C@H](NCCSc2ccccn2)c2ccccc2C12CCNCC2", "Percent Effect": -1.82}, {"smiles": "COc1ccc(C2C3=C(CCCC3=O)Nc3nc(SC)nc(N)c32)cc1", "note": "(centres undefined)", "Percent Effect": 12.57}, {"smiles": "CCOCC(=O)N1Cc2cnc(-c3ccccc3)nc2C1", "Percent Effect": 12.32}, {"smiles": "COC[C@]1(O)CCN(Cc2c[nH]c(CC3CCCC3)n2)CC1(C)C", "Percent Effect": 12.99}, {"smiles": "Cc1nc(C)n(CC2CCCN(CCOc3ccccc3C#N)C2)n1", "note": "(centres undefined)", "Percent Effect": 99.48}, {"smiles": "CCNC(=O)C1CCN(Cc2ccc(C(=O)Nc3cnns3)cc2)C1", "note": "(centres undefined)", "Percent Effect": 106}, {"smiles": "CC(C)c1cc(C(=O)N2CCCC(n3cncn3)C2)n[nH]1", "note": "(centres undefined)", "Percent Effect": 96.9}, {"smiles": "O=C(C1CC=CC1)N1CCC2(CCN(Cc3cccc(F)c3)CC2)C1", "Percent Effect": 0.9808}, {"smiles": "CN(C)C(=O)c1cccc(C2CCN(c3ncccn3)CC2)n1", "Percent Effect": 135.8}, {"smiles": "Cn1cc(CN2CCOCC3(C2)CN(c2ccccc2)C(=O)CO3)cn1.O=C(O)C(F)(F)F", "note": "(centres undefined)", "Percent Effect": -5.421}, {"smiles": "CC(C)c1n[nH]c(C2CN(Cc3ccno3)CCO2)n1", "note": "(centres undefined)", "Percent Effect": 2.718}, {"smiles": "Cc1nn(C)c2nc(N(Cc3ccccn3)CC3CCCO3)sc12", "note": "(centres undefined)", "Percent Effect": -1.375}, {"smiles": "CCNc1ccnc(NC2CCN(CC(N)=O)CC2)n1", "Percent Effect": 2.921}, {"smiles": "c1ccc(-c2nc(CCNc3nnc(C4CCC4)o3)no2)cc1", "Percent Effect": -25.81}, {"smiles": "CC1(C)Cc2cc(-c3cncn3CCNC3CCS(=O)(=O)C3)ccc2O1.Cl", "note": "(centres undefined)", "Percent Effect": 102.8}, {"smiles": "COc1cc(C(=O)NCCc2ccccc2OC)on1", "Percent Effect": 0.865}, {"smiles": "O=C1[C@H]2CC[C@H](CN(Cc3nnc(C4CC4)o3)C2)N1Cc1cscn1", "Percent Effect": 105.2}, {"smiles": "CC(C)n1cnc2c1C(C(=O)N1CCCC1)N(S(C)(=O)=O)CC2", "note": "(centres undefined)", "Percent Effect": -12.38}, {"smiles": "CN(C)CCN1CC(C(=O)NCc2ccc(C#N)cc2)CC1=O", "note": "(centres undefined)", "Percent Effect": -12.86}, {"smiles": "Cc1nn(C)cc1CN1CCc2c(nc(-c3ccccn3)[nH]c2=O)C1", "Percent Effect": 96.61}, {"smiles": "O=C(N1CCCC1)N1C[C@H]2CCC[C@@]2(COCc2ccccn2)C1.O=C(O)C(F)(F)F", "Percent Effect": 108.6}, {"smiles": "C[C@@H]1CN(C(=O)C2(Cn3cccn3)CC2)CC[C@@]1(O)C1CCOCC1", "Percent Effect": 103.7}, {"smiles": "Cc1nccc(N2CCC(=O)N(CC3CC3)C(C(C)C)C2)n1", "note": "(centres undefined)", "Percent Effect": -7.894}, {"smiles": "Cc1cc(N)nc(SC2CCCN(Cc3ccccc3)C2=O)n1", "note": "(centres undefined)", "Percent Effect": -26.38}, {"smiles": "COc1cccc(CNC(=O)CCNS(=O)(=O)c2ccc(C)cc2)c1", "Percent Effect": 91.68}, {"smiles": "Cc1nnc(CN2C[C@H](NC(=O)CC3CCCC3)[C@@H](C3CC3)C2)s1", "Percent Effect": -5.316}, {"smiles": "Cc1ccc(CNC(=O)c2nc3c(o2)CN(c2ncccn2)C3)o1", "Percent Effect": -19.04}, {"smiles": "CCN(Cc1cccc2c1OCO2)CC1CCCO1", "note": "(centres undefined)", "Percent Effect": -5.577}, {"smiles": "CC(C)c1nnc(NC(=O)NCc2ccnc(N(C)C)c2)s1", "Percent Effect": -3.838}, {"smiles": "CC(C)CC(NC(=O)c1cc(-c2cccn2C)n[nH]1)c1ncnn1C", "note": "(centres undefined)", "Percent Effect": 13.42}, {"smiles": "CN(C)Cc1cn2c(n1)CN(C(=O)Cc1ccsc1)CC2.O=C(O)C(F)(F)F", "Percent Effect": 96.46}, {"smiles": "N#Cc1ccccc1C(=O)Nc1cccc(CN2CCC(CO)CC2)c1", "Percent Effect": 103.3}, {"smiles": "Cc1cc(CN(C)C(=O)c2cccc(CCC(C)(C)O)c2)no1", "Percent Effect": 3.557}, {"smiles": "COc1ccccc1OC1CN(C(=O)Cc2c(C)nc(C)[nH]c2=O)C1", "Percent Effect": -23.21}, {"smiles": "COC(=O)N1CCc2ccccc2C1C(=O)NCc1ccco1", "note": "(centres undefined)", "Percent Effect": 14.18}, {"smiles": "CCOc1ccccc1N1CCN(CC2(O)CCCNC2)CC1", "note": "(centres undefined)", "Percent Effect": -13.46}, {"smiles": "COCc1nc2ncc3c(=O)n(-c4ccc(C(C)=O)cc4)ccc3n2n1", "Percent Effect": 38.7}, {"smiles": "Cc1ccccc1CSc1nc(N)cc(N2C[C@H](O)[C@@H](N(C)C)C2)n1", "Percent Effect": -0.3306}, {"smiles": "COc1ncccc1C(=O)NC1CCOc2ccccc21", "note": "(centres undefined)", "Percent Effect": 117.1}, {"smiles": "CC(C)Oc1cccc(CN(C)C(=O)Nc2cccn(C)c2=O)c1", "Percent Effect": -28.92}, {"smiles": "Cc1cn2nc(N3CCCC3C(=O)N3CCSCC3)sc2n1", "note": "(centres undefined)", "Percent Effect": -34.07}, {"smiles": "COCCN1C[C@H]2CCN(c3ncccn3)CC[C@H]2S1(=O)=O", "Percent Effect": -6.135}, {"smiles": "CC(C)Cc1cc(CNc2nc(-c3cccnc3)nc3c2CNC3)no1", "Percent Effect": 13.84}, {"smiles": "CCn1ccc(C(=O)N2CCOC(c3nc(-c4cccs4)no3)C2)n1", "note": "(centres undefined)", "Percent Effect": 106.6}, {"smiles": "O=S(=O)(N1CCN(CC2CC2)CC1)N1CCCC1c1ccco1", "note": "(centres undefined)", "Percent Effect": 8.161}, {"smiles": "COc1ccccc1-c1ccnc2nc(N3CCCCC3)[nH]c(=O)c12", "Percent Effect": 113.6}, {"smiles": "COCCO[C@H]1CCN(C(=O)c2ccno2)[C@H]1Cc1ccncc1.O=C(O)C(F)(F)F", "Percent Effect": -8.897}, {"smiles": "COc1c(C2CCCN2C(=O)c2ccc3cc[nH]c3c2)c(C)nn1C", "note": "(centres undefined)", "Percent Effect": -0.02537}, {"smiles": "COCCN1CCn2c(nc3cc(C(=O)NC(C)C)ccc32)C1", "Percent Effect": 122.8}, {"smiles": "CN(C)C(=O)COCC1CN(S(C)(=O)=O)Cc2ncn(C)c21.O=C(O)C(F)(F)F", "note": "(centres undefined)", "Percent Effect": 94.11}, {"smiles": "CCN(CC)CCn1cc(NC(=O)CNc2ccccc2OC)cn1", "Percent Effect": 1.772}, {"smiles": "Cc1cnc(C(=O)N2CCN(C(=O)C(C)C)[C@@H]3CS(=O)(=O)C[C@@H]32)cn1", "Percent Effect": -9.288}, {"smiles": "CCN(CC)C(=O)c1ccc(Cl)c(NC(=O)c2cc[nH]n2)c1", "Percent Effect": 48.61}, {"smiles": "CCCN1CCCn2c(nc(CNC(=O)N3CCCC3)cc2=O)C1.O=C(O)C(F)(F)F", "Percent Effect": 1.555}]}]}
